Experimental data as given in PubChem BioAssay (NCI).
This is part of a sample that, as a whole, favours compounds with a hit. Of some 83,000 tested, about 20% had one in any assay.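 Growth was measured after 48 h exposure to one concentration of compound in 96-well plates. Values under 10 count as active.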 Values without a mark were called inactive. The source made the active and inactive calls.

Experiments:
Experiment in all cases: NCI-60 one-dose screen, 48 h (100 = growth as untreated, 0 = no growth, -100 = all killed)
Details in all cases: 10 µM unless noted
[1] = tested on: NCI-H23 lung
[2] = tested on: NCI-H226 lung
[3] = tested on: NCI-H322M lung
[4] = tested on: HOP-62 NSCLC
[5] = tested on: NCI-H460 lung
[6] = tested on: HOP-92 NSCLC
[7] = tested on: A549/ATCC NSCLC
[8] = tested on: 786-0 renal
[9] = tested on: COLO 205 colon

| Structure (SMILES) | growth [1] | growth [2] | growth [3] | growth [4] | growth [5] | growth [6] | growth [7] | growth [8] | growth [9] |
| --- | --- | --- | --- | --- | --- | --- | --- | --- | --- |
| O=C(CN1CCN(c2ccc(Cl)cc2)CC1)N1CCN(c2nnc(-c3ccccc3)c(-c3ccccc3)n2)CC1 | 34.9% | 43.7% | 80.7% | 58.1% | 30.7% | 39.1% | -6.5% (active) | 35.9% | 33% |
| Nc1ccccc1C#Cc1ccccc1C#Cc1ccc(OCCCCCCOc2ccc(C#Cc3ccccc3C#Cc3ccccc3N)cc2)cc1 | 95.3% | 99.6% | 106% | 93.9% | 114% | 88.8% | 106% | 89.8% | 96.7% |
| O=C(/C=C/c1c(-c2ccccc2)[nH]c2ccccc12)S(=O)(=O)c1ccccc1 | 73% | 69.1% | 93% | 69.3% | 43.8% | 47.8% | 25.7% | 74.4% | 80.6% |
| COc1cc(C(=O)/C=C/c2cccc(Nc3ccnc4cc(Cl)ccc34)c2)cc(OC)c1OC | 11.1% | -18.7% (active) | 8.86% (active) | -76.8% (active) | 4% (active) | 16.3% | -38.7% (active) | -74.1% (active) | -36.1% (active) |
| O=c1oc2c(cc1-c1ccc([N+](=O)[O-])cc1)C(O)Oc1ccccc1-2 (stereo not given) | 89.3% | 101% | 107% | 98.1% | 97.2% | -13.6% (active) | 78.7% | 98% | 93.5% |
| CCN(CC)CCOCC[C@H]1CC[C@H]2[C@@H]3[C@H](C)Cc4cc(OS(N)(=O)=O)ccc4[C@H]3CC[C@]12C | -87.4% (active) | -61.9% (active) | -24.9% (active) | -96.7% (active) | -85.2% (active) | -88.2% (active) | -90.2% (active) | -99.6% (active) | -78.5% (active) |
| CCOc1cc(/C=C/C(=O)C(C(=O)/C=C/c2ccc(OC(=O)CNc3nc4ccccc4[nH]3)c(OCC)c2)C(=O)CNc2nc3ccccc3[nH]2)ccc1OC(=O)CNc1nc2ccccc2[nH]1 | 6.88% (active) | -10.9% (active) | 23.2% | 10.1% | -27.3% (active) | -13% (active) | 7.62% (active) | -47.7% (active) | -41.8% (active) |
| Fc1ccccc1C1c2ccccc2-c2nccn21 (stereo not given) | 87% | 88.1% | 96.2% | 98.4% | 110% | 61.8% | 94.9% | 89.7% | 111% |
| COc1ccc(NC(=O)c2ccc(-c3ccccc3)cc2)c(C(N)=O)c1 | 94.5% | 94.9% | 91.6% | 103% | 100% | 103% | 94.1% | 106% | 110% |
| NS(=O)(=O)c1ccc(N2CC(c3nc4ccccc4[nH]3)CC2=O)cc1 (stereo not given) | 90.3% | 97.1% | 88.9% | 85.4% | 100% | 100% | 99.5% | 102% | 101% |
| CC(=O)Nc1c(Cl)cc2c(c1Cl)Cc1ccccc1-2 | 91.5% | 90.7% | 106% | 107% | 104% | 87.7% | 92.1% | 108% | 112% |
| COc1cc(/C=N/NC(=O)c2ccc(C(F)(F)F)nc2Nc2cc(Cl)ccc2C)cc(OC)c1OC | 104% | 96.6% | 105% | 99.7% | 108% | -30% (active) | 103% | 97.7% | 109% |
| CC(=O)c1nn(-c2ccccc2)c(=Nc2ccccc2)cc1C | 107% | 98.1% | 103% | 91.7% | 101% | 55.2% | 99.7% | 107% | 109% |
| O=C1c2cccc3c([N+](=O)[O-])ccc(c23)C(=O)N1CCCCl | -74.8% [100 µM] (active) | -54.1% [100 µM] (active) | -96.2% [100 µM] (active) | -92.4% [100 µM] (active) | -34.7% [100 µM] (active) | -82.5% [100 µM] (active) | -73.7% [100 µM] (active) | -83.8% [100 µM] (active) | -80.4% [100 µM] (active) |
| COc1ccc2c(c1)[n+](=O)c(C(=O)/C=C/c1cc(OC)c(OC)c(OC)c1)c(C)n2[O-] | 65.9% | 79.1% | 81.3% | 101% | 44.7% | 63.7% | 74.1% | 70.9% | 58.9% |
| C/C(=C\CCc1ccsc1)CC/C=C(\C)CCCN1CCSCC1 | 89.6% | 91.3% | 78.3% | 99% | 76.9% | 73.3% | 67.5% | 102% | 85.6% |
| COC(=O)C1=CCC(n2cnc3c(N)ncnc32)O1 (stereo not given) | 92% | 87.5% | 94.4% | 94.3% | 121% | 89.9% | 96.5% | 107% | 103% |
| COc1ccc(C2=NN(C(N)=S)C(c3ccc4c(c3)OCO4)C2)cc1 (stereo not given) | 26.7% | 58.2% | 25.6% | 46.7% | 42.6% | 54% | 58.6% | 30.6% | 56.5% |
| O=C1/C(=C/c2ccccc2Cl)CCc2ccccc21 | 102% | 106% | 101% | 106% | 104% | 90.7% | 83.5% | 102% | 115% |
| C=C1CCC2C(C)(COC(=O)CC)C(OC(=O)CC)CCC2(C)C1C/C=C1/C(=O)OCC1OC(=O)CC (stereo not given) | 57.4% | -18.3% (active) | 75.6% | -17.7% (active) | 79.6% | -9.73% (active) | 46.1% | -97.4% (active) | -28.1% (active) |
| CCN(CC)CCCCCCCNc1c2ccc(Cl)cc2nc2ccc(OC)cc12 | -24.3% (active) | -18.2% (active) | -35% (active) | -49.2% (active) | -67.6% (active) | -62.1% (active) | -37.9% (active) | -57.5% (active) | -92.5% (active) |
| CCOC(=O)C(Br)=P(c1ccccc1)(c1ccccc1)c1ccccc1 | 109% | 104% | 99.4% | 114% | 116% | 101% | 106% | 103% | 103% |
| CC(=O)N1N=C(c2ccc(Nc3nc(NCCO)nc(NCCO)n3)cc2)CC1c1ccc(Cl)cc1 (stereo not given) | 95.6% | 103% | 89.3% | 93.7% | 101% | 109% | 78.6% | 89% | 102% |
| c1cc[n+](Cc2ccnc3ccccc23)cc1 | 123% | 93.9% | 111% | 94.1% | 106% | 47.9% | 107% | 107% | 104% |
| COC(=O)C1(NC(=O)CNC(=O)OCc2ccccc2)CCCC1 | 106% | 99.1% | 113% | 111% | 111% | 85.2% | 95.3% | 95.3% | 125% |
| N#Cc1c(NC(=O)c2ccco2)[n+]([O-])c2cc(Cl)c(Cl)cc2[n+]1[O-] | 86.3% | 106% | 121% | 137% | 109% | 212% | 96.6% | 107% | 114% |
| O=[N+]([O-])c1ccc(N=Nc2c(Cl)cc(O)cc2Cl)cc1 | -23.4% (active) | 10.3% | -11.9% (active) | 4.04% (active) | -4.31% (active) | 3.34% (active) | 16.4% | -20.1% (active) | 35.2% |
| CC(C)N(Cc1ccccc1)c1c(Cl)ssc1=O | 106% | 101% | 109% | 113% | 109% | 82.5% | 88.8% | 102% | 106% |
| Cc1cc2c(cc1C)[n+](Cc1ccc3ccccc3n1)cn2Cc1ccc2ccccc2n1 | 1.58% (active) | 9.61% (active) | 36% | 4.38% (active) | 0.342% (active) | -27.3% (active) | 30.4% | 11.2% | -61.5% (active) |
| COc1ccc(-n2cnc3cc(C(=O)N4CCCCC4)ccc32)cc1 | 95.5% | 95.3% | 102% | 91.4% | 101% | 95.3% | 103% | 100% | 105% |
